Compound activity: PubChem BioAssay, several laboratories
Shown are actives, neighbours in structure and some others; about 5% of the full set was active somewhere.
SENP6 inh – inhibitors of human SENP6 protease. Q9GZR1. Recombinant SENP6 catalytic domain, aminoluciferin luminescence. inhibition, % at 10 µM. 330,000 compounds, 1.8% hits. AID 2599;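 active means inhibition above about 50% at the single tested dose, limit read from the data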
EBI2 block – antagonists of human EBI2 receptor | inhibition, % at 5 µM | EBI2 beta-arrestin recruitment, luminescence, 7a,25-OHC stimulated | 360,000 compounds, 0.81% hits | AID 651636 | P32249; in the data active means inhibition above about 38%;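 further: enzyme fragment complementation signal reports receptor beta-arrestin coupling in cells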
SENP8 block-1 – SENP8 (human) protease inhibition | Q96LD8 | recombinant SENP8, Nedd8 substrate fluorescence | inhibition, % at 20 µM | 360,000 compounds, 0.64% hits | AID 602440; in the data active means inhibition mostly above about 40%, no sharp cut-off; inactive means mostly below about 27%
Target sequence (Q96LD8 whole entry, looked up): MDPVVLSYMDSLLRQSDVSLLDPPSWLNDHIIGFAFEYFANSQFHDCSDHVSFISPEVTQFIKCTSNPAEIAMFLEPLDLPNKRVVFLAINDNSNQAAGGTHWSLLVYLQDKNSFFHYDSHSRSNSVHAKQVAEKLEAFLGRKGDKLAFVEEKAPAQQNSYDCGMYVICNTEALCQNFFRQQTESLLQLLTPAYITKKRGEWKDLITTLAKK
SENP7 inh – inhibitors of human SENP7 protease | inhibition, % at 5 µM | 330,000 compounds, 1.5% hits | recombinant SENP7, Z-RLRGG-aminoluciferin luminescence, 40 min | AID 434973 | Q9BQF6;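 active means inhibition above about 50% at the single test dose, limit read from the data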
Target sequence (Q9BQF6 706-1050 limits assumed): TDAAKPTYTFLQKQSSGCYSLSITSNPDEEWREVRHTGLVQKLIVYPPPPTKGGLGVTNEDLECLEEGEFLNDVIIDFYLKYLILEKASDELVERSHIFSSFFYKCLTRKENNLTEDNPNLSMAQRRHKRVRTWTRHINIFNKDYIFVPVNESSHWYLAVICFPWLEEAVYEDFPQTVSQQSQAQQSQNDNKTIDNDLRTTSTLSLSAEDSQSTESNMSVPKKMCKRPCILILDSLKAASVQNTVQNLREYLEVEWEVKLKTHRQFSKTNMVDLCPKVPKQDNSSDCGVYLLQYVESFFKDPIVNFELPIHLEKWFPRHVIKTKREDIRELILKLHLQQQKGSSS
AHR activator – activators of human aryl hydrocarbon receptor. P35869. AHR-responsive luciferase reporter cells, luminescence. activation, % at 5 µM. 320,000 compounds, 2.5% hits. AID 2796; in the data active means activation above about 47%
SENP8 block-2 – inhibitors of human SENP8 protease | Q96LD8 | purified SENP8, Z-RLRGG-aminoluciferin cleavage, luminescence | inhibition, % at 10 µM | 330,000 compounds, 1.2% hits | AID 2540; in the data active means inhibition above about 50%
SENP8 confirm – confirmation of human SENP8 protease inhibitors | inhibition, % at 12.5 µM | AID 488912 | Recombinant SENP8, Z-RLRGG-aminoluciferin luminescence, 60 min | shares compounds with SENP7 inh | 6,200 compounds, 40% hits;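 active means mean inhibition across replicates above about 50%, limit read from the data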
SENP6 conf – human SENP6 inhibition, confirmed; inhibition, % at 12.5 µM; shares compounds with SENP7 inh; recombinant SENP6, Z-RLRGG-aminoluciferin luminescence; 6,200 compounds, 58% hits
SENP7 confirm – human SENP7 inhibition, confirmed. shares compounds with SENP7 inh. recombinant SENP7, Z-RLRGG-aminoluciferin luminescence, 40 min. inhibition, % at 12.5 µM. 6,200 compounds, 69% hits
Casp3 select – caspase-3 inhibition (SENP selectivity assay) | shares compounds with SENP7 inh | purified caspase-3, Z-DEVD-aminoluciferin luminescence, 60 min | inhibition, % at 12.5 µM | 6,200 compounds, 60% hits | AID 488918;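 active means mean inhibition above about 50%, limit read from the data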
Luc interf – counter-screen for SENP inhibitors: luminescence interference | shares compounds with SENP7 inh | Pre-incubated SENP8/Z-RLRGG-aminoluciferin, luciferase luminescence interference | inhibition, % at 12.5 µM | 6,200 compounds, 39% hits | AID 488919;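 active means mean inhibition above about 50% when retested at one dose, limit read from the data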
Large screens that a line does not name were inactive (follow-up assays come after a bar, where shown).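 How the source made its calls, unless noted: active means mean inhibition above about 50% in the one-dose retest (limit read from the data); inactive means the rest.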

COC(=O)c1ccc(NC(=O)Nc2cccc(F)c2)cc1	SENP6 inh 88, SENP7 inh 90, SENP8 block-2 79 | SENP8 confirm 75 | SENP6 conf 75 | SENP7 confirm 96 | Casp3 select 69 | Luc interf inactive
O/N=C/c1ccc2ccccc2n1	none
COc1ccc(C(=O)CSc2nc3c(c(=O)n(C)c(=O)n3C)n2C)cc1	none (no result: EBI2 block, SENP8 block-1)
C=CCSc1nc2nc(C)cc(C)n2n1	none
O=C(O)c1ccc(/C=C/c2nc3ccccc3c(=O)[nH]2)cc1	SENP6 inh 97, SENP7 inh 100, SENP8 block-2 95 | SENP8 confirm 97 | SENP6 conf 98 | SENP7 confirm 102 | Casp3 select 98 | Luc interf 56
COc1ccccc1N1CCN(C(=O)c2ccc3nc(-c4ccco4)c(-c4ccco4)nc3c2)CC1	none
COc1ccc(CCN=Cc2c(C)[nH]n(-c3ccc([N+](=O)[O-])cc3)c2=O)cc1OC	none
COc1ccc(C(=O)Nc2ccccc2C(=O)Nc2cc(C)ccn2)cc1	SENP6 inh 64, AHR activator 56, SENP8 block-2 58 | SENP8 confirm inactive | SENP6 conf inactive | SENP7 confirm inactive | Casp3 select inactive | Luc interf inactive
COc1cccc(NC(=O)COC(=O)C2CC2)c1	none
O=C(COC(=O)C1CC2CCCC(C1)C2=O)NNC(=O)c1ccc([N+](=O)[O-])cc1 (configuration not stated)	none
O=C(NCc1ccccc1)c1nncc(-c2ccccc2)n1	none
Cc1cccc(C)c1NC(=O)C1(C)CCC(=O)N1c1cc(C(C)(C)C)nn1C (configuration not stated)	none (no result: SENP6 inh, SENP7 inh, AHR activator, SENP8 block-2)
Cc1cnc(C(=O)Nc2ccccc2F)cn1	SENP6 inh 68 | SENP8 confirm inactive | SENP6 conf inactive | SENP7 confirm 74 | Casp3 select 75 | Luc interf inactive
O=C(NCC1CCCO1)C1CCCN(S(=O)(=O)c2ccc(Cl)cc2)C1 (configuration not stated)	none
O=C(O)c1ccc(-c2nc(-c3ccccc3Cl)cs2)cc1	SENP6 inh 98, SENP7 inh 94, SENP8 block-2 95 | SENP8 confirm 98 | SENP6 conf 99 | SENP7 confirm 102 | Casp3 select 97 | Luc interf 93
CCC(CO)Oc1cc(NCc2ccccc2)c2ncn(C(C)C)c2c1 (configuration not stated)	none
CC1CN(C(=O)c2cc3cc(Br)ccc3[nH]2)CC(C)O1 (configuration not stated)	none
COc1cccc(C(=O)Nc2cc(OC)ccc2NC(=O)c2ccco2)c1	none
O=C(Nc1cccnc1Cl)c1noc2c1CCc1ccccc1-2	SENP7 inh 65.4 | SENP8 confirm inactive | SENP6 conf inactive | SENP7 confirm inactive | Casp3 select inactive | Luc interf inactive
CC(C)c1ccc(/C=N/NC(=O)c2ccccn2)cc1	SENP6 inh 86.0, SENP7 inh 80.3, SENP8 block-2 79.3 | SENP8 confirm 71.0 | SENP6 conf 84.2 | SENP7 confirm 97.9 | Casp3 select 89.0 | Luc interf inactive
CCN(CC(=O)c1c(N)n(C)c(=O)n(C)c1=O)c1cccc2ccccc12	SENP6 inh 84.2, AHR activator 50.0, SENP8 block-2 53.7 | SENP8 confirm inactive | SENP6 conf inactive | SENP7 confirm inactive | Casp3 select inactive | Luc interf inactive
Cc1ccc(N/C=C/C(=O)c2ccco2)c(O)c1	SENP7 inh 55.9 | SENP8 confirm 54.8 | SENP6 conf 52.6 | SENP7 confirm 83.9 | Casp3 select 61.5 | Luc interf inactive
O=C(Nc1nnc(-c2ccccc2)s1)c1ccccc1O	SENP6 inh 80, SENP7 inh 63, SENP8 block-2 84 | SENP8 confirm inactive | SENP6 conf inactive | SENP7 confirm inactive | Casp3 select inactive | Luc interf inactive
CC1=NN(C(N)=S)C(=O)C1N=Nc1ccc(C)c(Br)c1 (configuration not stated)	SENP6 inh 95, SENP7 inh 78, AHR activator 58, SENP8 block-2 93 | SENP8 confirm 62 | SENP6 conf 53 | SENP7 confirm inactive | Casp3 select 68 | Luc interf inactive
CN(C(=O)COC(=O)c1nc(Cl)c(Cl)c(Cl)c1Cl)C1CCS(=O)(=O)C1 (configuration not stated)	none (no result: SENP6 inh, SENP7 inh, AHR activator, SENP8 block-2)
COc1ccc(NC(=S)N(Cc2ccc(N(C)C)cc2)Cc2ccco2)cc1	none
COc1cc(OC)cc(C(=O)Nc2ccc(Nc3ccccc3)cc2)c1	SENP6 inh 80, SENP7 inh 58, SENP8 block-2 60 | SENP8 confirm 65 | SENP6 conf 61 | SENP7 confirm 85 | Casp3 select inactive | Luc interf inactive
COc1ccc(N(C(=O)CNC(=O)c2ccco2)C(C(=O)NC2CCCCC2)c2ccco2)cc1 (configuration not stated)	SENP6 inh 60 | SENP8 confirm inactive | SENP6 conf inactive | SENP7 confirm inactive | Casp3 select inactive | Luc interf inactive
O=C(Nc1ccc2c(c1)OCCO2)c1ccc2ccccc2n1	SENP7 inh 64.5, AHR activator 51.8, SENP8 block-2 54.2 | SENP8 confirm inactive | SENP6 conf 65.7 | SENP7 confirm 89.9 | Casp3 select 56.3 | Luc interf inactive
CN=c1scc(C)n1/N=C/c1ccc(O)cc1	none
N#Cc1c(NC(=O)c2ccccc2)sc2c1CCCCC2	SENP6 inh 73.7, SENP7 inh 56.2, SENP8 block-2 50.8 | SENP8 confirm inactive | SENP6 conf inactive | SENP7 confirm inactive | Casp3 select inactive | Luc interf inactive
CSCCC(NC(=O)c1ccccc1)C(=O)NCCc1ccc2c(c1)OCCO2 (configuration not stated)	none
O=C(NC1CCCCC1)C1CCN(C(=O)c2ccc(-c3ccccc3)cc2)CC1	none
O=C(Nc1cnc2ccccn2c1=O)c1ccc(Cl)cc1Cl	SENP6 inh 66.1, SENP7 inh 68.7 | SENP8 confirm 56.7 | SENP6 conf 59.4 | SENP7 confirm 75.7 | Casp3 select 82.4 | Luc interf inactive
CCN(CC)c1nc(N)c2c(N)nc(OC)cc2c1C#N	SENP6 inh 76, SENP8 block-2 51 | SENP8 confirm inactive | SENP6 conf inactive | SENP7 confirm inactive | Casp3 select inactive | Luc interf inactive
O=C(O)c1cccc(COc2cccc3ccccc23)c1	SENP6 inh 97, SENP7 inh 96, SENP8 block-2 97 | SENP8 confirm 98 | SENP6 conf 100 | SENP7 confirm 103 | Casp3 select 84 | Luc interf 99
Cc1cc(=O)oc2cc(NC(=O)c3ccccc3C(=O)O)ccc12	none
